Six1-Eya2 inh: blocks human Six1 binding to Eya2; Q15475+O00167; AlphaScreen GST-Six1/His-Eya2 binding, biochemical; hits give low values; activity change, % (test concentration not listed); actives 0.56% (n = 360,000); in the data active = activity change below about -65%; inconclusive = mostly about -30% to -63%
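Homogeneous AlphaScreen proximity assay pairing GST-Six1 with His-tagged Eya2 (added as 5X mix: 250 nM and 500 nM) in 50 mM Tris pH 8.0, 300 mM NaCl, 1 mM TCEP. Glutathione donor and nickel acceptor beads; 1 h, 37 °C, dark.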
CtBP-E1A blk: CtBP/E1A binding inhibition; AlphaScreen GST-E1A/His-CtBP binding, 1536-well; hits give low values; activity change, % (concentration not given with the values); actives 0.49% (n = 340,000); AID 651724; in the data active = activity change below about -65%; inconclusive = mostly about -30% to -63%
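Homogeneous bead-based format: GST-tagged E1A captured on glutathione donor beads, His-tagged CtBP on nickel acceptor beads; compounds precede bead addition by 2 h at 37 °C.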
RORg inh: blocks mouse ROR gamma transcriptional activity; P51450; Drosophila S2 Gal4-RORgamma UAS-luciferase reporter, 20 h; Potency, µM (doses to about 53.6 µM), inactives show at the top dose activity change, negative = inhibition, actives largely listed as inhibitors; actives 5.4% (n = 310,000); note: potency is the fitted concentration of half-maximal effect; nearly all actives have a fitted effect of over 60% in size
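Luciferase reporter read in Schneider cells carrying Gal4-RORγ (mouse) and UAS-Photinus luciferase; cells given compound 1 h before 700 uM copper sulfate induction, then incubated 20 h at ambient temperature.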
PKM2 activator: increases activity of human pyruvate kinase M2; actives 0.34% (n = 260,000); P14618; purified PKM2, Kinase-Glo ATP luminescence, activation; response scale: 0% is enzyme alone, no compound; Potency, µM (doses to about 57.5 µM), inactives show at the top dose activation, actives largely listed as activators; note: potency is the fitted concentration of half-maximal effect; nearly all actives have a fitted effect of over 55% in size
Target sequence (P14618 whole entry, looked up): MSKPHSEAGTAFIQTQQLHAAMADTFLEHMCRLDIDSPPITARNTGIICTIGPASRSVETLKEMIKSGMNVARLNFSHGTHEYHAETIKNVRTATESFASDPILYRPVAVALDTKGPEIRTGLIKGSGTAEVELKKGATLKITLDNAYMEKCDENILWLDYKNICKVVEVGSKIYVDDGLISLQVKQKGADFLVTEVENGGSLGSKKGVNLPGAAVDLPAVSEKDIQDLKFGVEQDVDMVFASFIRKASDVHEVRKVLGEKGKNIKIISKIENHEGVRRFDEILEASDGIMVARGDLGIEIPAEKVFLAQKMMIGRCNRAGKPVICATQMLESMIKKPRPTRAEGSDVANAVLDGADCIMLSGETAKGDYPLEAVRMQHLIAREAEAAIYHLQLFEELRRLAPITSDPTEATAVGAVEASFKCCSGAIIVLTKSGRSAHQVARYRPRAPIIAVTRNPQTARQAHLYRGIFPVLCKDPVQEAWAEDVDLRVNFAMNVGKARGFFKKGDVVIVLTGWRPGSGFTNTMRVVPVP
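ATP formation by purified human PK-M2, quantified via coupled luciferase luminescence after 1 h at room temperature with 0.1 mM ADP and 0.5 mM PEP final.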
VP16 counter: Gal4-VP16 reporter inhibition counter-screen; Potency, µM (highest dose often 53.6 µM), without a hit: top-dose activity, negative = inhibition, hits mostly inhibitors; actives 3.5% (n = 310,000); Drosophila S2 Gal4-VP16 UAS-luciferase, luminescence, 20 h;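 note: Gal4-VP16 expression switched on by copper sulfate through the metallothionein promoter; potency is the fitted concentration of half-maximal effect; nearly all actives have a fitted effect of over 50% in size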
* = called active by the depositor; ? = inconclusive; . = no result given; [ ] = dose if it differs, or a comment. Rows were chosen to be rich in hits. Some 5.6% of all compounds tested hit in one or more screens of this group. Unless noted, calls come from the whole dose curve; as a rule, active = well fitted curve in the direction sought with a large enough effect; inconclusive = small, poorly fitted or top-dose-only effect, or another doubt; inactive = no such curve, though single readings can be large; an effect the other way counts as inactive or inconclusive. % is set by controls: 0 for no effect and ±100 for the full control effect.

SMILES	Six1-Eya2 inh	CtBP-E1A blk	RORg inh	PKM2 activator	VP16 counter
CC(C)(C)c1nnc(N/N=C/c2ccccc2)n(N)c1=O	-1.1	-7.3	3.98µM*	0.5%	5.62µM*
O=C(CN1CCCc2ccccc21)N/N=C/c1c(O)ccc2ccccc12	?	?	1.26µM*	13.4%	0.794µM*
C=CCNC(=S)NNC(=O)C(CC(C)C)CC(C)O (stereo not drawn)	12.4	12.5	-20.4%	0.6%	-6.0%
NC(=S)N/N=C/c1ccccc1[N+](=O)[O-]	2.2	2.2	-4.8%	-1.1%	?
O=C(N/N=C/c1cc(Cl)ccc1O)C(=O)Nc1ccccc1OC(F)(F)C(F)F	-27.3	?	0.891µM*	-2.4%	2.51µM*
CN(CC(=O)Nc1ccccc1C(F)(F)F)C(=O)CSc1nnc(-c2ccncc2)n1C	-2.0	.	.	.	.
N#CC1=C(N)SC(N)=C(C#N)C1Cc1ccccc1	2.3	-0.1	7.2%	4.4%	4.4%
CCn1nnnc1-c1ccc(OC)c(S(=O)(=O)Nc2ccc(C)c(C)c2)c1	10.7	-3.8	0.0%	15.8µM*	?
CCOC(=O)C(NC(=O)CC)(Nc1nc2c(s1)CCCC2)C(F)(F)F (stereo not drawn)	-1.2	-10.3	24.0%	-4.2%	-13.0%
Cc1cccc(N2C(=S)N=C(Nc3c(C)cccc3C)C23CCOC(C)(C)C3)c1 (stereo not drawn)	7.3	4.1	7.0%	13.5%	-6.5%
COc1ccc(S(=O)(=O)Nc2ccc(F)c(Cl)c2)cc1OC	4.8	-5.1	-15.9%	15.8µM*	7.08µM*
COc1ccc(CNS(=O)(=O)c2ccc3c(c2)CC(C)N3C(=O)C2CC2)cc1 (stereo not drawn)	0.0	3.8	?	.	17.8µM*
CCOC(=O)c1nc(C)sc1-c1ccnn1S(=O)(=O)c1cccc(Cl)c1	-0.9	0.8	?	0.6%	-5.8%
O=C(O)c1cccc(CSc2nnc(-c3ccc(Cl)cc3)o2)c1	-1.1	.	?	-5.7%	0.794µM*
COC(=O)C1=C(C)N(c2ccccc2)C(=S)NC1c1ccccc1C(F)(F)F (stereo not drawn)	-23.9	.	3.16µM*	2.6%	?
CCc1ccc(OCc2ccccc2C(=O)Nc2ccc3nc(C)cc(N)c3c2)cc1	.	.	11.2µM*	.	?
COc1ccc(C(=O)/C=C/c2ccc(O)cc2)c(O)c1CC=C(C)C	?	-26.9	3.98µM*	0.3%	7.94µM*
O=C(NNc1c(Cl)cccc1Cl)c1sccc1Cl	-12.9	12.4	-40.3%	15.8µM*	?
CCn1c(SCC(=O)N/N=C/C=C/c2ccco2)nnc1-c1ccc(OC)cc1	-16.2	-13.3	23.7%	?	-5.2%
COc1cc(C2NC(=O)NC(c3ccccc3)=C2C(C)=O)ccc1OCC#N (stereo not drawn)	1.5	7.8	20.8%	-0.9%	-12.6%
CCOc1ccc(NC(=O)CN2C(=O)CSC2=O)cc1	-26.5	-22.4	-15.6%	-1.2%	?
Cc1ccc(CN2CCN(CC(=O)N/N=C/c3ccc(C)o3)CC2)cc1	0.9	.	-14.0%	7.0%	-0.1%
Nc1nsc2ccccc12	-1.5	-9.2	14.1µM*	-7.5%	?
COCCCNC(=S)NNC(=O)c1ccccc1Br	0.4	-0.3	2.51µM*	-3.0%	-15.3%
N#CCCn1c(=O)c(-c2ccc(F)cc2)nc2cnc(N3CCNCC3)nc21	.	.	3.9%	.	-5.3%
SMILES	Six1-Eya2 inh	CtBP-E1A blk	RORg inh	PKM2 activator	VP16 counter
O=C1CCCN1c1ccc(S(=O)(=O)NCCOc2ccccc2)cc1	9.2	-2.0	?	2.0%	?
O=C(Nc1ccc(NC(=O)C2CC2)nc1)c1ccccn1	-2.6	-0.6	-43.6%	-34.2%	7.08µM*
CN(C)Cc1csc(Nc2ccc(C(F)(F)F)cn2)n1	4.4	-2.3	.	.	.
Cc1cc(O)cc(O)c1C=NCc1ccco1	-6.0	-9.7	?	15.8%	5.62µM*
Cc1cccc(C)c1NC1=NC(=S)N(c2ccccc2)C12CCOC(C)(C)C2 (stereo not drawn)	7.2	-1.8	3.98µM*	0.0%	?
Cn1cccc1/C=C1\SC(=S)N(NC(=O)c2ccccc2)C1=O	?	2.9	?	-3.0%	4.7%
CC(=O)Nc1ccc(S(=O)(=O)N(C)Cc2ccccc2)cc1	-1.0	0.6	?	9.1%	24.7%
O=C(NC(=S)Nc1ccccc1N1CCCC1)c1ccc(F)cc1	?	?	1.58µM*	7.1%	-64.0%
O=c1c2ccccc2[nH]c(=S)n1Cc1ccc2c(c1)OCO2	3.1	-22.7	-0.4%	5.3%	-10.8%
COc1ccc(C(=O)OCCc2ccc(O)cc2)cc1	8.7	.	7.08µM*	-1.6%	12.6µM*
CC1=C(C(=O)N(C(C)C)C(C)C)CC(CC(=O)NC(c2ccccc2)c2ccccc2)C(=O)N1CCCN1CCCC1=O (stereo not drawn)	3.5	1.1	.	.	.
Nc1nc2n(n1)C(c1cccs1)CC(c1ccc(F)cc1)N2 (stereo not drawn)	-1.5	2.2	-3.8%	-2.8%	-1.6%
CC12CC3CC(C)(C1)CC(C(=O)Nc1nncs1)(C3)C2	0.7	-10.9	?	-1.4%	17.8µM*
O=C(C1CC(=O)N(c2ccc3c(c2)OCCO3)C1)N1CCCC(C(F)(F)F)C1 (stereo not drawn)	0.3	7.0	.	.	.
CCOC(=O)COn1c(-n2nc(C)cc2C)nc2ccccc2c1=O	6.9	-13.1	17.8µM*	.	14.1µM*
CC(=O)N1CCN(S(=O)(=O)c2ccc3c(c2)CCC(=O)N3)CC1	-0.8	4.0	.	.	.
Cc1cccc(NC(=S)N/N=C/c2cccn2Cc2ccc(F)cc2)c1	-23.1	-9.3	0.199µM*	-5.3%	2.24µM*
COc1ccccc1NC(=O)c1c(C)nc2ccccc2c1C(=O)O	5.0	-0.1	12.4%	-4.4%	-25.5%
CCOc1ncccc1C(=O)OCCCC(=O)c1ccc(Br)cc1	33.5	.	.	.	.

Source: PubChem
